A number with no mark means an inactive call. Records with an inconclusive call do not appear. Calls of active or inactive are those of the source. Unless noted, the call rests on the fitted dose curve.

Assay [1] is described as follows: Nuclear factor erythroid 2-related factor 2/antioxidant responsive element (Nrf2/ARE) small molecule agonists: qHTS cell viability counter screen in human keratinocytes (AID 1919968; active means well fitted curve in the direction sought with a large enough effect in the repeat runs; an effect the other way counts as inactive or inconclusive; further: nearly all actives have a fitted effect of over 55% in size). The method, boiled down:
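Seed 1,500 KeratinoSens cells per well, then incubate 5 h at 37 C/5% CO2. Add compounds in DMSO and incubate 23 h. Add CellTiter-Fluor, wait 1 h and read fluorescence.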
A general note: In qHTS, concentration-response curves come from the screen itself.

The nature of assay [2]: Nuclear factor erythroid 2-related factor 2/antioxidant responsive element (Nrf2/ARE) small molecule agonists: luciferase reporter gene qHTS assay in human keratinocytes (AID 1919969). Further: nearly all actives have a fitted effect of over 35% in size. Further: potency means the concentration at half of the fitted maximal effect. Background: Reporter assays use an easily measured gene product as a stand-in for the process of interest.
Assay [3] concerns the target Gonadotropin-releasing hormone receptor (Homo sapiens) (UniProt P30968). Kind of assay: Human gonadotropin-releasing hormone receptor (GnRHR) small molecule agonists, calcium flux assay in GnRHR-HEK293 cells (AID 1920063). Further: nearly all actives have a fitted effect of over 35% in size. The procedure, abridged: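 Cells: HEK293 stably expressing human GnRHR. Steps: overnight (18 h) culture, 1 h calcium dye loading at 37 C, compound addition, kinetic fluorescence read at 480/540 nm. Each compound tested at 15 concentrations in triplicate.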

In assay [4] the target is KiSS-1 receptor (Homo sapiens) (UniProt Q969F8). Kind of assay: Human kisspeptin (KISS1R) small molecule agonists, calcium flux assay in KISS1R-HEK293 cells (AID 1920064; active means well fitted curve in the direction sought with a large enough effect in the repeat runs; an effect the other way counts as inactive or inconclusive). The method, boiled down:
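Cells plated and incubated 18 h; dye added, 1 h at 37 C; compounds in DMSO pinned in; signal read at 480/540 nm every second for 3 min. Each compound tested at 15 concentrations in triplicate.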
(In general: Calcium flux is commonly read through the fluorescence of an indicator in the cells.)

Assay [5] is described as follows: G protein-coupled receptor (GPCR) small molecule agonists, calcium flux assay: HEK293 wild type cell line counter screen (AID 1920065). The method, boiled down:
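Counter-screen of the Tox21 10K library for non-specific calcium release: dye-loaded cells received compounds in DMSO and were monitored by kinetic fluorescence (480/540 nm, 3 min). Fifteen concentrations, run in triplicate.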

Assay [6] is described as follows: p53 small molecule agonists, cell-based qHTS assay with human liver microsomes (AID 1963577). The method, boiled down:
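Fluorescence of the beta-lactamase reporter in p53RE-bla cells, detected with LiveBLAzer substrate (2 h, room temperature, dark), served as the read-out after 16 h compound exposure at 37 C with human liver microsomes and NADPH, each 0.5 mg/mL final.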

A short description of assay [7]: p53 small molecule agonists, cell-based qHTS assay with rat liver microsomes (AID 1963578). The method, boiled down: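 Cells carrying a p53 response element–beta-lactamase reporter were plated and rested 5 h, then dosed with compound in DMSO plus rat liver microsomes and NADPH, each at 0.5 mg/mL final. After 16 h at 37 C, LiveBLAzer substrate was added for 2 h.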

A short description of assay [8]: p53 small molecule agonists, cell-based qHTS assay with human liver microsomes: qHTS cell viability counter screen (AID 1963579). Further: nearly all actives have a fitted effect of over 45% in size. The method, boiled down: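 Cytotoxicity counter screen: p53RE-bla, 4,000 cells/well; 5 h settle, 37 C/5% CO2; cpd + HLM 0.5 mg/mL + NADPH 0.5 mg/mL (final); 16 h, 37 C; CellTiter-Glo, 30 min RT, luminescence.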
Assay [9] can be described thus: p53 small molecule agonists, cell-based qHTS assay with rat liver microsomes: qHTS cell viability counter screen (AID 1963580). Further: nearly all actives have a fitted effect of over 45% in size. The procedure, abridged: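 HCT-116 p53RE-bla, 4,000 cells/well, 5 h pre-incubation; cpd + rat liver microsomes 0.5 mg/mL + NADPH 0.5 mg/mL (final); 16 h, 37 C; CellTiter-Glo, 30 min RT; luminescence.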
Assay [10] is described as follows: p53 small molecule agonists, cell-based qHTS assay: qHTS cell viability counter screen (AID 1963581). Further: nearly all actives have a fitted effect of over 45% in size. Further: potency means the concentration at half of the fitted maximal effect. The procedure, abridged: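 Cells: HCT-116 with p53 response element-driven beta-lactamase. Treatment: 16 h, 37 C, compounds in DMSO. Read: CellTiter-Glo luminescence after 30 min RT.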
The nature of assay [11]: p53 small molecule agonists, cell-based qHTS assay (AID 1963582; active means well fitted activation curve with a large enough effect in the signal ratio in the repeat runs, not every such curve was filed as active; the % refers to the signal ratio). The method, boiled down: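 Quantitative HTS in p53RE-bla cells: after a 5 h settling period, compounds delivered in DMSO were left on cells for 16 h at 37 C, and reporter induction was measured as fluorescence following 2 h substrate loading.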
In assay [12] the target is 5-hydroxytryptamine receptor 2A (Homo sapiens) (UniProt P28223). Kind of assay: 5-hydroxytryptamine receptor 2A (HTR2A) small molecule antagonists, cell-based qHTS assay (AID 1963586). Further: nearly all actives have a fitted effect of over 45% in size. The method, boiled down: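 Antagonist-mode intracellular calcium assay: DOI (4 nM) added after 5 min compound pre-incubation at room temperature to dye-loaded HTR2A-CHO cells. Fluorescence followed for 3 min, sampled every second.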

The target is the same in assay [13]. Kind of assay: 5-hydroxytryptamine receptor 2A (HTR2A) small molecule agonists, cell-based qHTS assay (AID 1963587). Further: nearly all actives have a fitted effect of over 30% in size. Further: potency means the concentration at half of the fitted maximal effect. The method, boiled down:
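Kinetic calcium-flux fluorescence (2 min, 1 sec intervals) after compound addition in agonist mode. HTR2A-CHO cells were cultured 18 h, then dye-loaded 1 h at 37 C.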

Assay [14] concerns the target Muscarinic acetylcholine receptor M1 (Homo sapiens) (UniProt P11229). In words: Cholinergic receptor muscarinic 1 (CHRM1) small molecule antagonists, cell-based qHTS assay (AID 1963588). Further: nearly all actives have a fitted effect of over 40% in size. Further: potency means the concentration at half of the fitted maximal effect. The method, boiled down:
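CHRM1-CHO calcium-flux assay, antagonist mode. Cells were seeded 18 h, dye-loaded 1 h at 37 C and given compound for 5 min at RT, then acetylcholine was added at 50nM. FDSS fluorescence was read 3 min; 15 concentrations, three runs.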

The target is the same in assay [15]. In words: Cholinergic receptor muscarinic 1 (CHRM1) small molecule agonists, cell-based qHTS assay (AID 1963589). Further: nearly all actives have a fitted effect of over 35% in size. The procedure, abridged: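 Agonist-mode qHTS in CHO cells stably carrying human muscarinic M1. Intracellular calcium is tracked by fluorescence every second after compound transfer; each compound runs at 15 concentrations in three independent runs.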

Assay [16] can be described thus: cAMP Responsive Elements (CRE) small molecule agonists, cell-based qHTS assay (AID 1963590). The method, boiled down: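 Agonist mode qHTS in CRE-bla HEK 293T cells: compounds dosed from DMSO for 3 h at 37 C/5% CO2, followed by LiveBLAzer B/G FRET substrate for 2 h at room temperature.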
A short description of assay [17]: cAMP Responsive Elements (CRE) small molecule antagonists, cell-based qHTS assay (AID 1963591; active means well fitted inhibition curve with a large enough effect in the signal ratio in the repeat runs, not every such curve was filed as active; the % refers to the signal ratio; further: potency means the concentration at half of the fitted maximal effect). The procedure, abridged: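 Antagonist mode: test compounds are co-incubated with the adenylyl cyclase activator NKH477 (0.25 uM final) on CRE-bla HEK293T cells for 3 h at 37 °C, followed by LiveBLAzer substrate loading.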
The target of assay [18] is Beta-2 adrenergic receptor (Homo sapiens) (UniProt P07550). In words: Adrenergic beta2 receptor (ADRB2) small molecule antagonists, cell-based qHTS assay (AID 1963592). Further: series mostly up to about 92 µM; nearly all actives have a fitted effect of over 50% in size. The procedure, abridged:
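Cells (CHO, stable ADRB2 overexpression) incubated 18-20hr at 37C; compounds added from DMSO; agonist mix (1nM isoproterenol, 100uM IBMX, 25uM Ro-20-1724) added; 0.5hr RT; d2-cAMP and anti-cAMP-cryptate added; 1hr RT; 665/615 nm read.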

Assay [19] concerns the target D(2) dopamine receptor (Homo sapiens) (UniProt P14416). Kind of assay: Dopamine D2 receptor (DRD2) small molecule agonists, cell-based qHTS assay (AID 1963594). Further: nearly all actives have a fitted effect of over 35% in size. The procedure, abridged: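 cAMP accumulation in DRD2-HEK293 cells measured by HTRF after 1 h detection; compounds added 10 min before NKH477 (200nM […]) forskolin-analogue stimulation, 30 min at room temperature, with Ro20-1724 present at 0.1 mM final.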

Assay [20] shares this target. In words: Dopamine D2 receptor (DRD2) small molecule antagonists, cell-based qHTS assay (AID 1963595; active means well fitted inhibition curve with a large enough effect in the signal ratio in the repeat runs, with a control signal flat; the % refers to the signal ratio). The procedure, abridged:
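Readout: HTRF cAMP, cAMP-d2 competing with cellular cAMP for anti-cAMP cryptate, read after 1 h. Cells: DRD2-HEK293. Conditions: 0.1 mM Ro20-1724, 12 nM quinpirole, 200 nM NKH477, 30 min RT.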
On the % scale 0 is the no-effect control and ±100 the full control effect.

Muscarinic acetylcholine receptor M1 (Homo sapiens), sequence (P11229 whole entry, looked up): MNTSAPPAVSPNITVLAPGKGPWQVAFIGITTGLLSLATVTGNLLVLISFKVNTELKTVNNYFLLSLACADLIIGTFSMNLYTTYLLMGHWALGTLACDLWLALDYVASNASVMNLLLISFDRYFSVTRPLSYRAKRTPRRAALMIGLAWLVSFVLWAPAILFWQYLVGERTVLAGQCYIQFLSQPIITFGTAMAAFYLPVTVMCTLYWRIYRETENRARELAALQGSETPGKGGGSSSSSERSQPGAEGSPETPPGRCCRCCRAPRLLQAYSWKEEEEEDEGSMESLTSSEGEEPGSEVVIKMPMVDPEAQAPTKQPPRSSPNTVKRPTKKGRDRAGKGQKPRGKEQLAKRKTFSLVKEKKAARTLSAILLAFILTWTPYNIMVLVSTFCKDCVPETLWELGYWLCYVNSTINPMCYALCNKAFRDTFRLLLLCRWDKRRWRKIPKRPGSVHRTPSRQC
KiSS-1 receptor (Homo sapiens), sequence (Q969F8 whole entry, looked up): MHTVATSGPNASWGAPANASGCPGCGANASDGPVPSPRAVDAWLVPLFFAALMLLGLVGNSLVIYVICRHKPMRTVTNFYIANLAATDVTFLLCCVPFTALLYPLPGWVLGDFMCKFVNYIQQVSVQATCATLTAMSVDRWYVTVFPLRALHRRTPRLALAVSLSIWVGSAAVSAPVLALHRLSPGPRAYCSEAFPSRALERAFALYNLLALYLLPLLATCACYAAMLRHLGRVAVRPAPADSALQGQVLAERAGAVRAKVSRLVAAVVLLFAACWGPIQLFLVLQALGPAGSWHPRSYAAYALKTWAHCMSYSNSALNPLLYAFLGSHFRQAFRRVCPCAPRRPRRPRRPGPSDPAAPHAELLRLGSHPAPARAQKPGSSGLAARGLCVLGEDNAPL
Beta-2 adrenergic receptor (Homo sapiens), sequence (P07550 whole entry, looked up): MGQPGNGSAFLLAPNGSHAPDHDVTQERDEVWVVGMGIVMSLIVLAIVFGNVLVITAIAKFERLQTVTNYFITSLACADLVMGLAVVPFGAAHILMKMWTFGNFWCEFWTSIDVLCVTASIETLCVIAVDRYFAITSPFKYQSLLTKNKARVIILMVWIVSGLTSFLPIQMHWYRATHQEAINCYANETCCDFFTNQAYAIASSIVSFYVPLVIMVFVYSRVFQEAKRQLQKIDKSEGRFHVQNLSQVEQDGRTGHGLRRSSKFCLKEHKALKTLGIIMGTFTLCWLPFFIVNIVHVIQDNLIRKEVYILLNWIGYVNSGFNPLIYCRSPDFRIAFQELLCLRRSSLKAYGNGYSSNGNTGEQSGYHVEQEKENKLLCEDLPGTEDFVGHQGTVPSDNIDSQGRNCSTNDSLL
D(2) dopamine receptor (Homo sapiens), sequence (P14416 whole entry, looked up): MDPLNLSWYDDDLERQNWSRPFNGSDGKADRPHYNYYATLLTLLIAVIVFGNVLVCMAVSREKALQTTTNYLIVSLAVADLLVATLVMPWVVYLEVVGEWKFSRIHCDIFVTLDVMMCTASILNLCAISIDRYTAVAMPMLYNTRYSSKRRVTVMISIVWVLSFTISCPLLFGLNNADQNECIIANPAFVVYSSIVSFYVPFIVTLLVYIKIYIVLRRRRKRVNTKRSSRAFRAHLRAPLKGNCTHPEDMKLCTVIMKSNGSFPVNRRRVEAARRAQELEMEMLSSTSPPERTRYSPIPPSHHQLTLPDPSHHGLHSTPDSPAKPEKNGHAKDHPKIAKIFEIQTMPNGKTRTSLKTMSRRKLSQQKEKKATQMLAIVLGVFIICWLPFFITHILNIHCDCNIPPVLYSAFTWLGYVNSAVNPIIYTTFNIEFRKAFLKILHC
5-hydroxytryptamine receptor 2A (Homo sapiens), sequence (P28223 whole entry, looked up): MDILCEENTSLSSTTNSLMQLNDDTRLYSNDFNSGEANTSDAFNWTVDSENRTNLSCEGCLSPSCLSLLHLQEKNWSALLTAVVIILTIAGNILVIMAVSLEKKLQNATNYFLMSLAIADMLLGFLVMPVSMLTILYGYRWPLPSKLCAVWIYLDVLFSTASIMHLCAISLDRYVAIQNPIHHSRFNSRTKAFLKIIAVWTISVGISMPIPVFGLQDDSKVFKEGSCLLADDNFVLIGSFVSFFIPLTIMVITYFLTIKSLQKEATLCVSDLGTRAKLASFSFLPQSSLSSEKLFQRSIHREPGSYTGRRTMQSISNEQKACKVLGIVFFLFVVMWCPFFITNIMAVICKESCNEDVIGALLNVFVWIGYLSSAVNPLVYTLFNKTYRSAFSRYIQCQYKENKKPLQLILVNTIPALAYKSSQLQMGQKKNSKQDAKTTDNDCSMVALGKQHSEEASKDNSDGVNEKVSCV
Gonadotropin-releasing hormone receptor (Homo sapiens), sequence (P30968 whole entry, looked up): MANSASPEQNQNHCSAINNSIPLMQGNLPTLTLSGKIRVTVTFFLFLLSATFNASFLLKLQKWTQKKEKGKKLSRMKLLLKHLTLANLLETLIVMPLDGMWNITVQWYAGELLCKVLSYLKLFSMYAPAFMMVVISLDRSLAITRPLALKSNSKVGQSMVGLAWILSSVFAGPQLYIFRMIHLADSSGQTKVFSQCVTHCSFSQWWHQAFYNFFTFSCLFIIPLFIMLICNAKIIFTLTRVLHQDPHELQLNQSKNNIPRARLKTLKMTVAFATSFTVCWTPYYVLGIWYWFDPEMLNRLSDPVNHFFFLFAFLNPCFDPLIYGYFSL

Consider `CC(C)C(O)C(C)(C)CO` (stereo not given), for which the Potency entry in assay [1], in assay [2], in assay [3], in assay [6], in [7] and in assay [8] was “inactive” throughout. Moreover, the Potency result in assay [9], in assay [11], in assay [12], in [13], in assay [15] and in assay [16] was “inactive” in each case. Moreover, the Potency entry in assay [18], in [19] and in [20] was “inactive” in each case. For the same molecule, the outcome in assay [4] and in assay [5] was inactive. Also, the Potency was 3.75 µM (active) in assay [10], 0.487 µM (active) in assay [14] and 56.2 µM (active) in assay [17].
Consider `CC(C)(C)C1=CC(=O)C(C(C)(C)C)=CC1=O`, for which the Potency entry in assay [1], in assay [3], in assay [6], in [7], in [8] and in assay [9] was “inactive” in each case. For the same molecule, the Potency entry in assay [10], in [11], in assay [12], in [14], in [15] and in assay [16] was “inactive” in each case. The Potency entry in assay [17], in assay [18], in assay [19] and in assay [20] was “inactive” each time. Further, the results for the Potency in assay [2] and in [13] were 26.6 µM (active) and 3.79 µM (active), respectively. Moreover, the outcome in assay [4] and in assay [5] was inactive.
`CCCCCCCCCCCCCCN(C)C`: the activity change, negative = cytotoxicity was 2.19% [at 19 µM] in [1], 6.35% [at 13.5 µM] in assay [8], -0.358% [at 13.5 µM] in [9] and 1.73% [at 13.5 µM] in assay [10]. In assay [2], the activity, positive = activation was 2.64% [at 19 µM]. In addition, the activity change in assay [3] is -0.071% [at 11.8 µM, active compounds read high]. The activation in assay [4] is 2.68% [at 15.8 µM]; in assay [5], -0.129% [at 11.8 µM]; in assay [6], -0.299% [at 13.5 µM]; in assay [7], -1.12% [at 13.6 µM]; in assay [11], -0.74% [at 13.5 µM]; in assay [13], 12% [at 15.9 µM]. Besides, the activation in [15] was 0.401% [at 15.8 µM]; in [16], -0.847% [at 19 µM]; in [19], 0.215% [at 19 µM]. In addition, the activity, negative = inhibition in [12] is 2.96% [at 12.7 µM]; in assay [14], 5.47% [at 12.6 µM]. Also, the activity change, negative = inhibition is -9.63% [at 18.9 µM] in assay [17], -1.54% [at 19 µM] in assay [18] and -0.238% [at 18.9 µM] in assay [20].
On to `O=c1cc[nH]cc1`, for which the Potency result in [1], in assay [2], in assay [3], in [6], in [7] and in assay [8] was “inactive” each time. The Potency result in assay [9], in [10], in assay [11], in assay [12], in [13] and in [14] was “inactive” each time. Moreover, the Potency result in [15], in assay [16], in [17], in assay [18], in [19] and in [20] was “inactive” throughout. For the same molecule, the result in assay [4] and in assay [5] was inactive.
Regarding `CCc1cccc(CC)c1N(COC)C(=O)CS(=O)(=O)O`, the Potency entry in assay [1], in assay [2], in [3], in assay [6], in assay [7] and in assay [8] was “inactive” in each case. Further, the Potency result in assay [9], in assay [10], in [11], in assay [12], in assay [13] and in [14] was “inactive” throughout. Moreover, the Potency entry in assay [15], in assay [16], in assay [17], in assay [18], in assay [19] and in [20] was “inactive” in each case. The outcome in assay [4] and in assay [5] was inactive.
Regarding `Cc1cnc(C)c(C)n1`, the Potency result in [1], in assay [2], in assay [3], in assay [6], in assay [7] and in [8] was “inactive” throughout. Further, the Potency result in [9], in assay [10], in [11], in [12], in assay [13] and in assay [14] was “inactive” throughout. For the same molecule, the Potency entry in [15], in assay [16], in [17], in assay [18], in assay [19] and in assay [20] was “inactive” throughout. Also, the result in assay [4] and in assay [5] was inactive.
